ST2 IL33 inh – IL1RL1 inhibition | AID 1259354 | 2.3% of 78,000 active | AlphaLISA ST2-Fc/biotin-IL-33 interaction, 1 h | inhibition, % for hits at 17 µM; in the data active means inhibition above about 30%
Target sequence (Q01638 whole entry, looked up): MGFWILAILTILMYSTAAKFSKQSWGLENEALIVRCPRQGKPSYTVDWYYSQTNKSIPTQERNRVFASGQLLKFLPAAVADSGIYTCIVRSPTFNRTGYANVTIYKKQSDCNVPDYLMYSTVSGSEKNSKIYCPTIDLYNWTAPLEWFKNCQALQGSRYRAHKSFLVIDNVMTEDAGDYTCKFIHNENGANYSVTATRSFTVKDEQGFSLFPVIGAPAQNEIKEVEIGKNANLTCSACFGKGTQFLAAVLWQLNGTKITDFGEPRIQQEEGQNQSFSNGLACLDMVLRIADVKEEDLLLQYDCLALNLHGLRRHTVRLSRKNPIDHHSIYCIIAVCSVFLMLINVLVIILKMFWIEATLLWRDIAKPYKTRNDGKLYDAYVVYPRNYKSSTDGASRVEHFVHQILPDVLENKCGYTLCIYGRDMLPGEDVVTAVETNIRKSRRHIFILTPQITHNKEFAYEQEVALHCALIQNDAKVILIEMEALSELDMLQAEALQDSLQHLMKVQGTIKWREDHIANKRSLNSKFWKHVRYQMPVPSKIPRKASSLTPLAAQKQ
Of the large screens only hits and unclear results are named; the others gave an inactive call; ! = not active in a repeat. Many of the other results were omitted from the sample, so hits are more common in it than they were.

Clc1ccc(CN2CC[C@H](c3nnc(-c4cccnc4)o3)C2)cc1	none
COc1ccc(/C=C(/NC(=O)c2ccco2)C(=O)Nc2ccc(Cl)cc2)cc1	none
CC(C)c1cc(C(=O)NC(Cn2ccnc2)C(C)C)nc2ncnn12 (centres undefined)	ST2 IL33 inh 30%
CCOc1ccccc1CN1CCN(Cc2ccccn2)CC1CCO (centres undefined)	none
O=C(COc1ccccc1O)NO	none
COc1ccccc1-c1ncnn1-c1sc2c(c1C#N)CCCCC2	ST2 IL33 inh 48.0%
O=C(NCc1ccccc1Cl)c1cccn2c(=O)c3sccc3nc12	none
CCSc1sc(CC)cc1C(N)=O	none
Cc1c(N=Cc2cc([N+](=O)[O-])ccc2N(C)C2CCCCC2)c(=O)n(-c2ccccc2)n1C	ST2 IL33 inh 47%
O=C1/C(=C/c2ccsc2)CS/C1=C\c1ccsc1	ST2 IL33 inh 39%
CCN1CCC(N2CCN(c3ccc(Cl)c(C(=O)O)n3)CC2)CC1	none
CCC1=C(c2ccc(OC)cc2)S(=O)(=O)N(CC(=O)NCc2ccc(N(C)C)cc2)C1=O	none
CCN(CC)CCNC(=O)C1c2cc(OC)c(OC)cc2C(=O)N(C)C1c1ccc(OC)cc1 (centres undefined)	none
O=C1Nc2ccc(-c3ccccc3)cc2C(=O)N2CCN(C(=O)c3cccc(F)c3)C[C@H]12	none
Cc1csc2ncc(C(=O)Nc3ccon3)c(=O)n12	ST2 IL33 inh 97%!
O=C(NC1CCCCC1)c1ccc(Cl)c(S(=O)(=O)N2CCCCC2)c1	none
Cc1cncc(NC(=O)c2cccc(CN3CCCC3c3ccccn3)c2)c1 (centres undefined)	none
Cc1ccc(Oc2ncccc2CNC(=O)c2cc(C3CC3)[nH]n2)cn1	none
O=[N+]([O-])c1ccc(Cl)c(N=Cc2ccc(Br)c([N+](=O)[O-])c2)c1	none
OCC1(CCCc2ccccc2)CCN(C2CCN(c3ccccc3)CC2)CC1	none
CC1CN(c2c3c(c(C#N)c4nc5ccccc5n24)CCC3)CC(C)O1 (centres undefined)	none
O=C(COc1ccc(Cl)cc1)Nc1nc2ccc3ccccc3c2s1	none
COc1cc(C=Nc2c(C)n(C)n(-c3ccccc3)c2=O)cc([N+](=O)[O-])c1O	none
Cc1cc(=O)c2c([nH]1)C(O)=C(CN(C)C)C(=O)C2=O	ST2 IL33 inh 43%
CCC(Cn1ccnc1)NC(=O)c1ccc2c(c1)nnn2C (centres undefined)	none
Cc1csc2ncc(C(=O)Nc3ccc(Cl)cc3)c(=O)n12	none
CCCC(=O)Nc1cccc(C(=O)NC(C)Cc2cc(C)[nH]n2)c1 (centres undefined)	none
CCc1cc2c(=O)c(-c3ccc(Br)cc3)coc2cc1O	none
CC1=C[C@@H](CNC(=O)c2ccc(C#N)cc2)[C@H](C(C)C)C[C@H]1CC(=O)NCc1cccnc1	none
Cc1cc(NC(=O)CS(=O)(=O)c2cn(Cc3ccccc3Cl)c3ccccc23)no1	none
C=CCc1c(C)nc2nc(SCC(=O)Nc3cccc(Cl)c3C)nn2c1C	none
Cc1cc(Br)cc2c1N(C)C(=O)/C2=C1\SC(=Nc2ccc(F)cc2)NC1=O	ST2 IL33 inh 33%
O=C1C2[C@H](C(=O)N1c1cccc(Br)c1)C1c3ccccc3C2(C(=O)O)c2ccccc21 (some centres undefined)	none
CC1(C)CC(=O)C2=C(C1)NC1=C(C(=O)CC(C)(C)C1)C2c1ccccc1	none
CCCCS(=N)(=O)CCC(N)C(=O)O (centres undefined)	none
Cc1cc(C)c([N+](=O)[O-])cc1-c1ccc(C=C2C(=O)NC(=O)NC2=O)o1	ST2 IL33 inh 36%
Cc1ccc2oc(-c3cc(N)ccc3O)nc2c1	ST2 IL33 inh 45%
CC(Oc1ccccc1)C(=O)Nc1cccc(Cl)c1 (centres undefined)	none
Cc1ccccc1-c1nc2cc(N=Cc3cc([N+](=O)[O-])ccc3O)ccc2o1	none
COc1ccc(OC)c(/C=C2\N=C(c3ccc(OC)c([N+](=O)[O-])c3)OC2=O)c1	none
CN1CCN(Cc2ccc(OCc3ccccc3)cc2)CC1	none
Cc1ccc(N=Cc2cc(Cl)cc([N+](=O)[O-])c2O)c(O)c1	ST2 IL33 inh 35%
COc1ccc(C(C)(C)C)cc1S(=O)(=O)N1CCN(c2nc(C)cc(N3CCCC3)n2)CC1	none
COc1ccc(NC2CC(=O)N(c3cccc(Cl)c3)C2=O)cc1 (centres undefined)	none
CCOc1ccc(N=C/C(=C/Nc2ccc(OCC)cc2)c2ccccc2)cc1	ST2 IL33 inh 36%
Cc1nn2c(=O)/c(=C/c3ccc(O)cc3)sc2nc1=O	none
CCc1ccccc1NC(=O)C(C)N(c1ccc(OC)cc1)S(C)(=O)=O (centres undefined)	none
CC1=C[C@@H](CNC(=O)c2ccncc2)[C@H](C(C)C)C[C@H]1CC(=O)NCc1ccc(C#N)cc1	none
Cc1ccc(C)c(CN2C(=O)CSc3ccc(C(=O)NC(C)C)cc32)c1	none
O=C1S/C(=C\c2ccccc2F)C(=O)N1CNc1cccc(F)c1	none
CC(C)c1nnc(NC(=O)c2ccc(Br)cc2)s1	none
CCC(CC)C(=O)Nc1ccc2c(c1)OCO2	none
O=C(O)c1ccc(N=Cc2cc(Br)ccc2O)cc1	none
CC1=NN(c2cc(C(=O)O)cc(C(=O)O)c2)C(=O)/C1=C\c1ccc(N(C)C)cc1	ST2 IL33 inh 76%
COc1cc([N+](=O)[O-])ccc1NC(=O)c1c(C)nn(-c2ccccc2)c1Cl	none
COc1ccc2nc(NC(=O)c3ccc(Cl)s3)sc2c1	none
CC(=O)c1ccccc1NC(=O)CCCn1nc(C)c([N+](=O)[O-])c1C	none
CC(C)(C)NC(=O)CSc1nc2ccc(N3C(=O)c4ccccc4C3=O)cc2s1	none
CCN(CCN1CCCC1)C(=O)c1cccc2cnccc12	none
N#Cc1nc(COc2ccc(Br)cc2)oc1N1CCCCC1	ST2 IL33 inh 64%
COc1cc(C2Nc3ccccc3NC3=C2C(=O)CC(c2ccccc2)C3)ccc1OC(C)=O (centres undefined)	none
CCSC1=N/C(=C\c2ccc(N(CC)CC)cc2OC)C(=O)S1	ST2 IL33 inh 65%
CCOc1ccc(NC2=CC(=NS(=O)(=O)c3ccc(F)cc3)c3ccccc3C2=O)cc1	ST2 IL33 inh 95%
COc1ccc(-n2nc3cc(C)c(NC(=O)c4ccc(Cl)c([N+](=O)[O-])c4)cc3n2)cc1	none
O=S(=O)(c1ccccc1)c1nc(-c2ccccc2)oc1NCc1ccco1	none
COc1cccc(OC)c1C(=O)Nc1ccc([N+](=O)[O-])cc1	none
O=C1[C@@H]2C3c4ccccc4C(Br)(c4ccccc43)[C@@H]2C(=O)N1c1ccc([N+](=O)[O-])cc1	ST2 IL33 inh 34%
Fc1ccccc1OCCN1CCNCC1	none
COc1ccccc1NCN1C(=O)c2ccc(Br)cc2C1=O	none
COc1cc(OC)c(NC(=O)CSc2cc(=O)n(C)c3cc(Cl)ccc23)cc1Cl	none
CC1(C)CC(=O)C2=C(C1)Nc1ccccc1N(C(=O)Cc1ccc(Cl)cc1)C2c1cccnc1 (centres undefined)	ST2 IL33 inh 40%
O=C(Nc1ccccc1[N+](=O)[O-])c1ccc(S(=O)(=O)N2CCCCC2)cc1	ST2 IL33 inh 35%
CC(C)(C)C1CCc2onc(C(=O)NCc3ccc(Cl)cc3)c2C1 (centres undefined)	none
CC1=C(C(N)=O)C(c2cccnc2)n2nc(SCc3ccccc3Cl)nc2N1 (centres undefined)	none
COc1cc(OC)cc(C(=O)N2CCN=C2SCc2ccc(Br)cc2)c1	none
CCOc1ccccc1NC(=O)CC(=O)N(C)Cc1snnc1C	none
Cc1ccc(S(=O)(=O)N2CCCCC2)cc1C(=O)NC1CCCCC1	none
Cc1cc(C)cc(NC(=O)c2c(N)sc3c2CCCC3)c1	none
O=S(=O)(NCc1cccnc1)c1cccs1	none
Cc1ccc(S(=O)(=O)N2CCN(c3ccc([N+](=O)[O-])c(N4CCOCC4)c3)CC2)cc1	none
Cn1c(CNc2ccccc2)cc(=O)n(C)c1=O	none
Oc1cc(-c2cccc(Cl)c2)cc2c1OCCN(CCN1CCOCC1)C2	none
COC(=O)C1C(=O)C2=C(CC1C)NC(C)=C(C(=O)OC1CCCCC1)C2c1ccc(Cl)cc1 (centres undefined)	none
CCSc1nc2ccc(NC(=O)CSc3nc4ccccc4[nH]3)cc2s1	none
COc1ccc(OC)c(S(=O)(=O)NC2CCCCC2C)c1 (centres undefined)	none
O=C1CC(Nc2ccc(N3CCOCC3)cc2)C(=O)N1c1ccc2c(c1)OCO2 (centres undefined)	ST2 IL33 inh 55%
Cc1cc(C)n(C(C)C(=O)NCC(=O)Nc2ccc(F)c(F)c2F)n1 (centres undefined)	none
O=S(=O)(c1ccccc1)N1N=C(c2ccccc2)CC1c1ccc(Cl)cc1 (centres undefined)	none
